The values that follow come from PubChem BioAssay (EPA / NIEHS).

What is called AC50 is the concentration giving half of the maximal activity seen.

Results filed as inconclusive are left out. The source made the active and inactive calls. How the source made its calls: active means hit-call score of the fitted dose curve at least 0.9, where 1 is the maximum; inconclusive means response in the unintended direction; inactive means score below 0.9.

In the assay the target is Estrogen receptor (Homo sapiens) (UniProt P03372). The experiment in a line: CCTE_Deisenroth_AIME_384WELL_LUC_Active: CCTE's 384-well Estrogen Receptor Transactivation Assay with AIME metabolic competence (ERTA luciferase; metabolism positive), Deisenroth Lab (AID 2284030). How it is done: CCTE_Deisenroth_AIME_384WELL (AIME metabolism assay) is a cell-based, single-readout assay that uses VM7Luc4E2, a human mammary gland/breast cell line, with measurements taken at 24 hour after chemical dosing in a 384-well plate.CCTE_Deisenroth_AIME_384WELL_LUC_Active is one of four assay components measured or calculated from the CCTE_Deisenroth_AIME_384WELL assay. It is designed to make measurements of luciferase induction, a form of inducible reporter, as detected with bioluminescence signals by luciferase-coupled ATP quantitation technology.CCTE_Deisenroth_AIME_384WELL_LUC_Active is a component of the CCTE_Deisenroth_AIME_384WELL assay that measures the effect of retroftting the VM7Luc ERTA assay with the Alginate Immobolization of Metabolic Enzymes (AIME) metabolism method. AIME is optimized to impart phase I hepatic metabolism using phenobarbital/beta-naphthoflavone induced hepatic S9 from male Sprague Dawley rats. Parent chemicals are incubated for 2 hours in the AIME assay prior to transfer to the VM7Luc ERTA assay plate. […] This endpoint evaluates reporter induction in metabolism positive mode. Using a type of inducible reporter in VM7Luc cells, gain-of-signal activity can be used to understand changes in the reporter gene as they relate to xenobiotic metabolism and the gene ESR1. This assay endpoint, CCTE_Deisenroth_AIME_384WELL_LUC_Active, was analyzed in the positive analysis fitting direction relative to 17beta-estradiol as the positive control in the ERTA assay. To generalize the intended target to other relatable targets, this assay endpoint is annotated to the nuclear receptor intended target family, where the subfamily is steroidal.
Chain of Estrogen receptor (Homo sapiens) (P03372 whole entry, looked up): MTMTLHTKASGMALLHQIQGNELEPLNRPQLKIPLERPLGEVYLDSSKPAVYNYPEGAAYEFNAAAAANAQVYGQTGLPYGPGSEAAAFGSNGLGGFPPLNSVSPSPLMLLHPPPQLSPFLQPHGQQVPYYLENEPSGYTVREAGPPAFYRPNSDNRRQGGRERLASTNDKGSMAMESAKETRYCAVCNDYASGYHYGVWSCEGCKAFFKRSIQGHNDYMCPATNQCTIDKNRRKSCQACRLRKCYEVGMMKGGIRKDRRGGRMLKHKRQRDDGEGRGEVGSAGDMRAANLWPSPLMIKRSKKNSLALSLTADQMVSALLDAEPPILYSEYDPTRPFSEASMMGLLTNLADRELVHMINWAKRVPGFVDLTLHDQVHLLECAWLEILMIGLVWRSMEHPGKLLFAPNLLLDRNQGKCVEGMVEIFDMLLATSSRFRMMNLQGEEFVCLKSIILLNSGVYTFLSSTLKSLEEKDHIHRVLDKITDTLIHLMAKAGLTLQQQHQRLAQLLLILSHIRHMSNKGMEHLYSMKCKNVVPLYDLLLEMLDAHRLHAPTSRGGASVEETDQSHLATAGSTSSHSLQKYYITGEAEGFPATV
The AIME procedure consists of a preparative "pre-stamping" step using a barium chloride/poly-L-lysine (PLL) solution followed by "stamping" the lid in alginate-hepatic S9 (metabolism positive) or alginate-water (metabolism negative) to form microspheres. Once stamping is completed, the AIME lids are placed in duplicate microplates (metabolism positive or negative) containing chemical solutions and incubated for two hours to facilitate metabolic reactions. The conditioned medium, containing parent chemical or metabolites, is then transferred to the cell-based VM7Luc Estrogen Receptor Transactivation Assay (ERTA) for 24 hours. A typical experimental design tests a 10-point concentration series (0.002 - 200 uM) for 8 compounds (96-well format)1 or 32 compounds (384-well format)2 in single technical replicate. AIME assay controls include trans-stilbene (bioactivated control) and ethylparaben (bioinactivated control). ERTA assay plate controls include 17-beta estradiol (positive control) and DMSO (solvent control). Experiments typically comprise a minimum of four experimental replicates (n=4).
For the compound `CCCCOC(=O)C(C)O` (stereo not given), the compound was classed as inactive.
For the compound `O=C1C=CC(=O)N1c1ccccc1`, the outcome was inactive.
Same read-out and setting: then `CC(=O)CCC(C)C`, with “inactive”; and `N#Cc1ccccc1O`, with “inactive”.
With `CCCCCCCC/C=C\CCCCCCCC(=O)OCC(O)CO` (stereo not given), the compound was classed as inactive.
For the compound `O=C(c1ccccc1)c1ccc(O)cc1O`, the AC50 was 42.3 µM (active).
For the compound `OCC1CCCO1` (stereo not given), the result was inactive.
The same measure, in the same setting: then `CC(C)(C)c1cc(Cc2cc(C(C)(C)C)c(O)c(C(C)(C)C)c2)cc(C(C)(C)C)c1O`, with “inactive”.
In the case of `Cc1ccc(O)c(-n2nc3ccccc3n2)c1`, the AC50 was 51.3 µM (active).
`CCOC(OCC)OCC`: the outcome was inactive.
